Among all 5,500 compounds or so, about 2,000 (36%) were called active. Roughly 18% stayed inconclusive and do not appear here. No stated cut-off is given here; in the data, active means normalized growth mostly below about 0.91 (no sharp cut-off); inconclusive means no clear call, values can overlap the other calls; inactive means mostly above about 0.92. The list shows a part of the results.
Test: chemical genetic growth profiling, strain panel (AID 1159580);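 further: tested at 20 µM; growth read once vehicle control cultures reached saturation at 30 °C; 1 = growth at the plate median or of vehicle wells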
Conditions: S. cerevisiae deletion strains, growth OD
[1] = locus YBL105C, strain PKC1, stronger effect = lower value
[2] = locus YBR135W, strain CKS1, stronger effect = lower value
[3] = locus YBR136W, strain MEC1, stronger effect = lower value
[4] = locus YBR160W, strain CDC28, stronger effect = lower value
[5] = locus YDL017W, strain CDC7, stronger effect = lower value
[6] = locus YDL028C, strain MPS1, stronger effect = lower value
[7] = locus YDL108W, strain KIN28, stronger effect = lower value
[8] = locus YDL132W, strain cdc53, stronger effect = lower value
[9] = locus YDL214C, strain PRR2, stronger effect = lower value
[10] = locus YDR052C, strain DBF4, stronger effect = lower value
[11] = locus YDR054C, strain cdc34, stronger effect = lower value
[12] = locus YDR226W, strain ADK1, stronger effect = lower value
[13] = locus YDR477W, strain SNF1, stronger effect = lower value
[14] = locus YER123W, strain YCK3, stronger effect = lower value
[15] = locus YER133W, strain GLC7, stronger effect = lower value
[16] = locus YFL009W, strain cdc4, stronger effect = lower value
[17] = locus YFL029C, strain CAK1, stronger effect = lower value
[18] = locus YFR003C, strain YPI1, stronger effect = lower value
[19] = locus YFR019W, strain FAB1, stronger effect = lower value
[20] = locus YFR028C, strain CDC14, stronger effect = lower value
[21] = locus YGR040W, strain KSS1, stronger effect = lower value
[22] = locus YGR052W, strain FMP48, stronger effect = lower value
[23] = locus YGR092W, strain DBF2, stronger effect = lower value
[24] = locus YHR030C, strain SLT2, stronger effect = lower value
[25] = locus YHR079C, strain IRE1, stronger effect = lower value
[26] = locus YHR082C, strain KSP1, stronger effect = lower value
[27] = locus YHR205W, strain SCH9, stronger effect = lower value
[28] = locus YIL147C, strain SLN1, stronger effect = lower value
[29] = locus YJL095W, strain BCK1, stronger effect = lower value
[30] = locus YJL128C, strain PBS2, stronger effect = lower value
[31] = locus YJL157C, strain FAR1, stronger effect = lower value
[32] = locus YJR016C, strain ILV3, stronger effect = lower value
[33] = locus YJR066W, strain TOR1 (second series), stronger effect = lower value
[34] = locus YJR066W, strain TOR1, stronger effect = lower value
[35] = locus YKL067W, strain YNK1, stronger effect = lower value
[36] = locus YKL101W, strain HSL1, stronger effect = lower value
[37] = locus YKL193C, strain SDS22, stronger effect = lower value
[38] = locus YLR113W, strain HOG1, stronger effect = lower value
[39] = locus YLR133W, strain CKI1, stronger effect = lower value
[40] = locus YLR403W, strain SFP1, stronger effect = lower value
[41] = locus YML070W, strain DAK1, stronger effect = lower value
[42] = locus YMR001C, strain CDC5, stronger effect = lower value
[43] = locus YMR205C, strain PFK2 (second series), stronger effect = lower value
[44] = locus YNL006W, strain LST8, stronger effect = lower value
[45] = locus YNL020C, strain ARK1, stronger effect = lower value
[46] = locus YNL161W, strain CBK1, stronger effect = lower value
[47] = locus YNL183C, strain NPR1, stronger effect = lower value
[48] = locus YNL207W, strain RIO2, stronger effect = lower value
[49] = locus YNL222W, strain SSU72, stronger effect = lower value
[50] = locus YNL307C, strain MCK1 (second series), stronger effect = lower value
[51] = locus YOL078W, strain AVO1, stronger effect = lower value
[52] = locus YOL136C, strain PFK27, stronger effect = lower value
[53] = locus YOR061W, strain CKA2, stronger effect = lower value
[54] = locus YOR231W, strain MKK1, stronger effect = lower value
[55] = locus YOR329C, strain SCD5, stronger effect = lower value
[56] = locus YPL031C, strain PHO85, stronger effect = lower value
[57] = locus YPL153C, strain RAD53, stronger effect = lower value
[58] = locus YPL204W, strain HRR25, stronger effect = lower value
[59] = locus YPL209C, strain IPL1, stronger effect = lower value
[60] = locus YPL256C, strain CLN2, stronger effect = lower value
[61] = locus YPR111W, strain DBF20, stronger effect = lower value
[62] = strain NNK1, stronger effect = lower value
[63] = strain TSCII, stronger effect = lower value

Measured: normalized growth

NC(=O)c1cc[n+](CC2=C(C(=O)O)N3C(=O)[C@@H](NC(=O)[C@@H](c4ccccc4)S(=O)(=O)[O-])[C@H]3SC2)cc1
inactive: locus YAL040C, strain CLN3, stronger effect = lower value 0.993 | locus YCL061C, strain MRC1 (second series), stronger effect = lower value 0.999 | locus YER002W, strain NOP16, stronger effect = lower value 0.995 | locus YNL128W, strain TEP1, stronger effect = lower value 1 | locus YNL175C, strain NOP13, stronger effect = lower value 1 | locus YNL197C, strain WHI3, stronger effect = lower value 0.983 | locus YNL224C, strain SQS1, stronger effect = lower value 1 | locus YOR083W, strain WHI5 (second series), stronger effect = lower value 1.07 | locus YPL055C, strain LGE1, stronger effect = lower value 0.988

Nc1ccc(Sc2ccccc2)nc1Sc1ccccc1
inactive: locus YAR019C, strain CDC15, stronger effect = lower value 0.947 | [1] 0.961 | [2] 0.957 | [3] 0.957 | [4] 0.95 | [5] 0.967 | [6] 0.942 | locus YDL101C, strain DUN1, stronger effect = lower value 0.963 | [7] 0.958 | [8] 0.958 | [9] 0.927 | [10] 0.976 | [11] 0.947 | [12] 0.957 | [13] 0.901 | [14] 0.918 | [15] 0.927 | [16] 0.938 | [17] 0.935 | [18] 0.961 | [19] 0.984 | [20] 0.94 | [21] 0.909 | [22] 0.956 | [23] 0.875 | [25] 0.893 | [26] 0.948 | [27] 0.878 | [28] 0.962 | [29] 0.859 | [30] 0.886 | [31] 0.935 | [32] 0.965 | [33] 0.896 | [34] 0.851 | locus YKL048C, strain ELM1, stronger effect = lower value 0.969 | [35] 0.908 | [36] 0.913 | [37] 0.955 | locus YKL203C, strain TOR2, stronger effect = lower value 1.01 | [39] 0.945 | [40] 0.922 | [41] 0.915 | [42] 0.956 | [43] 0.938 | locus YMR277W, strain FCP1, stronger effect = lower value 0.938 | [44] 0.958 | [45] 0.938 | [46] 0.968 | [47] 0.956 | [48] 0.951 | [49] 0.951 | [50] 0.915 | [51] 0.956 | [52] 0.921 | [53] 0.919 | locus YOR119C, strain RIO1, stronger effect = lower value 0.935 | [54] 0.883 | [55] 0.962 | [56] 0.906 | [57] 0.906 | [58] 0.903 | [59] 0.959 | locus YPR025C, strain CCL1, stronger effect = lower value 0.956 | locus YPR106W, strain ISR1, stronger effect = lower value 0.957 | [61] 0.926 | [62] 0.954 | [63] 0.945
active: [24] 0.697 | [38] 0.757 | [60] 0.85

CCOC(=O)c1cc(CC)sc1NC(=O)c1ccc([N+](=O)[O-])o1
inactive: [1] 0.959 | [2] 0.992 | [3] 0.999 | [4] 1 | [5] 1 | [6] 0.988 | [7] 0.998 | [8] 0.996 | [10] 1 | [11] 0.985 | [12] 0.985 | [16] 0.985 | [17] 0.929 | [18] 1 | [20] 0.991 | [23] 0.505 | [25] 0.727 | [28] 1 | [30] 0.938 | [32] 0.95 | [37] 0.98 | [42] 0.998 | [46] 0.987 | [48] 0.995 | [49] 0.993 | [51] 1 | [54] 0.756 | [55] 1 | [59] 0.979 | [61] 0.906 | [62] 0.995 | [63] 0.998
active: [9] 0.226 | [13] 0.327 | [14] 0.34 | [15] 0.347 | [19] 0.3 | [21] 0.43 | [22] 0.205 | [24] 0.281 | [26] 0.202 | [27] 0.153 | [29] 0.318 | [31] 0.372 | [33] 0.197 | [34] 0.212 | [35] 0.435 | [36] 0.451 | [38] 0.574 | [39] 0.18 | [40] 0.129 | [41] 0.471 | [43] 0.47 | [44] 0.507 | [45] 0.338 | [47] 0.175 | [50] 0.464 | [52] 0.378 | [53] 0.334 | [56] 0.169 | [57] 0.487 | [58] 0.464 | [60] 0.337

— PubChem BioAssay AID1159580 (chemical genetic matrix, 2015)
